# Measured values published in PubChem BioAssay.
# Key:
# [1] = test system: Human papillomavirus type 1a protein E7 (residues 44-93); assay: HPV1a E7 fragment binders on microarrays, primary screen, biochemical, small-molecule microarray, residues 44-93, 635 nm fluorescence (AID 1108); settings: small-molecule microarray binding, fluorescence 635 nm; higher = more signal;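 also: E7 fragment applied at 1 µg/mL in TBST for 1 h at 4 C; score combines spot fluorescence with its signal to noise ratio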
# [2] = modulators of HCV replicon luciferase signal, primary screen, HCV replication inhibitor project, Huh7 cells, luciferase reporter (AID 1109); settings: 48 h, higher = more signal;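 also: huh7 hepatoma cells harbouring a luciferase neomycin HCV replicon reporter; luciferase luminescence as measure of HCV replicon replication; test concentration not given here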
# [3] = molecular target: Left-right determination factor 2 (Homo sapiens) (UniProt O00292); assay: LEFTY2 binders on small-molecule microarrays, primary screen, biochemical, small-molecule microarray, 635 nm fluorescence scan (AID 1110); settings: LEFTY2 binding, higher = more signal
# Chain of Left-right determination factor 2 (Homo sapiens) (O00292 whole entry, looked up): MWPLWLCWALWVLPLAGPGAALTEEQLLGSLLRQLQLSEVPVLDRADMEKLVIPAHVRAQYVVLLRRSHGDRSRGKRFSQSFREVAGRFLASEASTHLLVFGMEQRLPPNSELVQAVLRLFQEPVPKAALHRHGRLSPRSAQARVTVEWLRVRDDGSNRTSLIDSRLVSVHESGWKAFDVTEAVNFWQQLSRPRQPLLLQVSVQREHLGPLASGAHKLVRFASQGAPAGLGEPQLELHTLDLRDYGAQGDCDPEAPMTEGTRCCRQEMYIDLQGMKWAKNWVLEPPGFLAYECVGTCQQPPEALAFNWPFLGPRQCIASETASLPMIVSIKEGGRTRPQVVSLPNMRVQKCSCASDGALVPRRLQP
# [4] = molecular target: Calmodulin-1 (Homo sapiens) (UniProt P0DP23); assay: CALM1 binders on microarrays, EGTA buffer, profiling panel, biochemical, small-molecule microarray, Cy5-labelled CALM1 (AID 1111); settings: Cy5-CALM1 binding fluorescence, higher = more signal;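 also: labelled calmodulin applied in Tris saline Tween buffer holding calcium plus EGTA and DTT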
# [5] = molecular target: Calmodulin-1 (Homo sapiens) (UniProt P0DP23); assay: calcium-bound CALM1 binders on microarrays, profiling panel, artefact control for SMM control-protein annotation, biochemical, small-molecule microarray, Cy5-labelled CALM1, plus calcium (AID 1112); settings: Cy5-CALM1 binding fluorescence, higher = more signal;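 also: score merges spot fluorescence with signal to noise from triplicate slides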
# [6] = small-molecule microarray binders of probe aWnt5a, primary screen, biochemical, biotinylated probe, 635/667 nm fluorescence (AID 1113); settings: higher = more signal;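 also: score merges 667 nm fluorescence intensity with signal-to-noise per printed feature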
# [7] = small-molecule microarray binders of probe aShh, primary screen, biochemical, biotinylated probe, 635/667 nm fluorescence (AID 1114); settings: higher = more signal;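 also: probe is biotin-labelled aShh protein from a stem cell growth factor screen; measures binding of labelled protein to compounds printed on the slide; score merges feature fluorescence at 667 nm with signal-to-noise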
# [8] = small-molecule microarray binders of probe aNog, primary screen, biochemical, biotinylated probe, 635/667 nm fluorescence (AID 1115); settings: higher = more signal;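 also: probe is biotinylated aNog protein used at 0.15 µg/mL for 1 h at 4 C; z-score combines 667 nm fluorescence of each spot with its signal to noise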
# [9] = molecular target: Torsin-1A-interacting protein 1 (Homo sapiens) (UniProt Q5JTV8); assay: LAP1 binders from COS7 cell lysate, primary screen, small-molecule microarray, 635/667 nm fluorescence (AID 1116); settings: COS7-hLAP1 lysate binding, 635 nm fluorescence, higher = more signal
# Chain of Torsin-1A-interacting protein 1 (Homo sapiens) (Q5JTV8 whole entry, looked up): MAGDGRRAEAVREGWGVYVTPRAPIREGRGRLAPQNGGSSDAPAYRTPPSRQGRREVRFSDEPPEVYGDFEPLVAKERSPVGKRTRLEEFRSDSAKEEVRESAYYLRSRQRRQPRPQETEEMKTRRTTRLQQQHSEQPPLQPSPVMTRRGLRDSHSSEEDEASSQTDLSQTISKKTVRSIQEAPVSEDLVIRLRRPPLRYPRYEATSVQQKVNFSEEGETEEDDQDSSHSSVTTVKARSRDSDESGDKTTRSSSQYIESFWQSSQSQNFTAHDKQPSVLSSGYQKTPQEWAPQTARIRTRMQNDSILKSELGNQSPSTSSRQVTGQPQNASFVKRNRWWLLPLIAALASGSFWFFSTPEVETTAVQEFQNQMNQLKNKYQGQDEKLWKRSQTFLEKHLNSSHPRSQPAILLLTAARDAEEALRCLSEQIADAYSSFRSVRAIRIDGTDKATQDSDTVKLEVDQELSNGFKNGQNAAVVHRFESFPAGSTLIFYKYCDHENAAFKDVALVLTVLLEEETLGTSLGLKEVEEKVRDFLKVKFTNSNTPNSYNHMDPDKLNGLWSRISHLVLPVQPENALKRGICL
# [10] = molecular target: Alpha-bungarotoxin (Bungarus multicinctus) (UniProt P60615); assay: alpha-bungarotoxin binders on microarray, profiling panel, artefact control for SMM control protein annotation, biochemical, small-molecule microarray, Alexa647 label, 635/667 nm fluorescence (AID 1117); settings: alpha-BTX-A647 binding fluorescence, higher = more signal
# Chain of Alpha-bungarotoxin (Bungarus multicinctus) (P60615 whole entry, looked up): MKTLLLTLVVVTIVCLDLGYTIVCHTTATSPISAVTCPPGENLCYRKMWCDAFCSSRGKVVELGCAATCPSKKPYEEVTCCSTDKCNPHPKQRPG
Structure (SMILES),composite z-score [1],z-score [2],composite z-score [3],composite z-score [4],composite z-score [5],composite z-score [6],composite z-score [7],composite z-score [8],composite z-score [9],composite z-score [10]
C=C(C(=O)CC[C@@H](OC(=O)c1ccccc1-c1ccccc1C(=O)O)c1ccc(CO)o1)C(C)C,0.476,-1.53,0.367,-0.236,-0.86,-0.118,-0.349,-0.295,1.27,0.101
C=C(CCCC)C(=O)CC[C@@H](OC(C)=O)c1ccc(OCCO)cc1,0.159,-1.98,0.125,-0.537,-1.29,-0.1,-0.0035,-0.113,3.18,-0.127
O=C1c2ccccc2[C@](Cc2ccccc2I)(C(=O)NCCN2CCOCC2)[C@H](c2ccc(CO)cc2)N1Cc1ccccc1C(F)(F)F,1.4,-2.44,-0.325,0.799,0.492,-0.0721,-0.221,-0.43,0.598,0.787
COc1ccc([Si](C)(C)[C@@H]2[C@@H](CC(=O)N(CCO)Cc3ccccc3)O[C@]3(C(=O)N(Cc4cccc(I)c4)c4ccccc43)[C@H]2C)cc1,1.28,-3.82,0.741,2.83,1.21,-0.0425,0.564,0.0051,0.319,0.855
COC(=O)[C@@]1(Cc2ccc(F)cc2)[C@H]2c3cc(C(=O)N(C)C)n(Cc4ccc(C(F)(F)F)nc4)c3C[C@H]2CN1C(=O)c1ccccc1,1.38,-2.42,0.22,2.27,0.789,0.15,0.25,-0.235,0.0971,0.922
[N-]=[N+]=Nc1ccccc1C[C@@]1(C(=O)NCc2ccccc2)N=C(c2ccc(OCCCO)cc2)O[C@@H]1c1ccccc1,1.08,-1.76,0.262,1.41,0.313,0.534,0.0326,2.22,1.13,0.39
C[N+](C)(C)CCCC[C@@H]1NC(=O)[C@H]2C[C@@H](C(=O)NCCCCCN)[C@@H](c3ccc(O)cc3)N2C1=O,-0.0195,0.493,1.34,1.67,0.631,-0.0403,-0.0886,0.177,1.52,2.54
COC(=O)Cn1c(C(=O)N(C)C)cc2c1C[C@H]1CN(C(=O)c3ccccc3)[C@@](Cc3ccccc3)(C(=O)OC)[C@@H]21,-1.8,-0.0967,0.103,0.371,-0.198,0.0077,0.253,-0.354,-0.878,0.195
COc1ccc(C(=O)Nc2ccc(CN3C(=O)[C@@]4(O[C@@H](CC(=O)N(CCO)Cc5ccccc5)[C@H]([Si](C)(C)c5ccc(OC)cc5)[C@H]4C)c4ccccc43)cc2)cc1,-0.471,-3.92,0.444,0.655,-0.0779,-0.14,-0.341,-0.31,0.121,0.331
COc1ccc([Si](C)(C)[C@H]2[C@H](CCO)O[C@@]3(C(=O)N(Cc4ccccc4)c4ccc(NC(=O)[C@H](C)O)cc43)[C@@H]2C)cc1,1.37,-5.05,0.424,0.362,0.195,0.026,-0.138,0.514,0.795,0.627
[N-]=[N+]=NCc1ccccc1C[C@@]1(C(=O)NCCN2CCOCC2)N=C(c2ccc(OCCCO)cc2)O[C@@H]1c1ccccc1,1.39,-2.6,-0.58,1.26,0.683,0.0391,0.358,0.35,1.06,1.19
COCCCNC(=O)[C@@]1(Cc2ccccc2I)c2ccccc2C(=O)N(Cc2ccccc2OC)[C@H]1c1ccc(CO)cc1,1.39,-2.08,-0.43,0.0345,0.0879,-0.248,-0.0146,-0.537,-0.013,0.101
C=C[C@H](C)[C@@H](OC(=O)Nc1ccc(SC)cc1)c1ccc(OCCO)cc1,1.3,-0.931,-0.396,0.19,0.601,-0.0792,-0.0643,0.958,0.248,0.438
C=C(C(=O)CC[C@H](OC(=O)c1ccccc1-c1ccccc1C(=O)O)c1ccc(OCCO)cc1)C(C)C,1.38,-1.26,0.0164,0.275,-0.37,0.204,0.0639,1.14,0.735,0.971
COCCOC(=O)N1C(=O)[C@@]2(c3cc(C#CCC(C(=O)OC)C(=O)OC)ccc31)[C@H](C(=O)N1CCc3cc(OC)c(OC)cc3C1)[C@H]1C(=O)O[C@H](c3ccccc3)[C@H](c3ccccc3)N1[C@@H]2c1ccccc1OCCO,1.36,-1.61,1.07,0.965,-0.226,-0.0125,1.57,-0.512,1.03,0.774
COC(=O)[C@@]1(Cc2ccc(OC)cc2)[C@H]2c3cc(C(=O)N(C)C)n(Cc4c(CO)[nH]cc(C)c4=O)c3C[C@H]2CN1C(=O)c1ccccc1,0.784,-1.37,-0.0944,1.1,0.351,0.302,0.04,-0.211,0.376,0.302
C[C@]12C(=O)N(CCO)[C@@H]3C(=O)N(c4ccc(Cl)cc4)CC=CC31O[C@@H]1/C=C\CCCOC(=O)C12 (stereo not given in full),-0.576,-0.445,-1.59,0.409,0.186,-0.18,-0.154,-0.153,-0.759,-0.181
C=CC[C@H](O)c1ccc(O)c(F)c1,-2.12,-1.74,-1.13,-0.829,-0.589,-0.229,-0.138,-0.537,-0.992,-0.328
C=C(COC)C(=O)CC[C@H](OC(C)=O)c1ccc(CO)o1,-1.05,0.272,0.451,0.44,-1.07,-0.152,-0.0709,-0.273,-0.534,0.706
O=C1NC(=O)C2C1C=CC(C(O)C(O)CO)N2Nc1ccccn1 (stereo not given),0.492,0.538,0.322,0.339,-0.635,0.0502,-0.0035,-0.201,0.0465,0.315
COCCOC(=O)N1C(=O)[C@@]2(c3ccccc31)[C@H](C(=O)Nc1nc3ccccc3s1)[C@H]1C(=O)O[C@H](c3ccccc3)[C@H](c3ccccc3)N1[C@@H]2c1ccccc1OCCO,1.41,-1.83,0.146,1.51,0.476,-0.0685,-0.225,0.36,0.429,1.72
COC(=O)[C@]1(Cc2ccccc2CN=[N+]=[N-])N=C(c2ccc(OCCCO)cc2)O[C@@H]1c1ccccc1N=[N+]=[N-],-0.131,-2.65,-0.0976,-0.0209,-0.307,-0.0346,-0.018,1.03,0.963,0.37
C=C(C(=O)CC[C@@H](OC(=O)c1ccccc1-c1ccccc1C(=O)O)c1ccc(OCCO)cc1)C(C)C,1.33,-2.58,0.63,0.653,-0.698,0.0162,0.108,-0.095,1.3,0.478
CC(C)c1ccc(NN2C(C(O)C(C)c3ccccc3)C=CC3C(=O)N(c4ccccc4)C(=O)C32)cc1 (stereo not given),-0.377,1.63,0.162,2.61,1.35,0.474,0.252,2.01,2.3,2.13
Cc1ccc(S[C@]2(C(=O)NCCN3CCOCC3)CC(=O)N(C(C)C)[C@@H]2c2ccc(CO)cc2I)cc1,0.89,-2.32,-0.532,-1.17,-0.693,-0.154,-0.138,-0.119,0.974,-1.08
COC(=O)[C@@]1(Cc2ccc(F)cc2)[C@H]2c3cc(C(=O)N(C)C)n(CCF)c3C[C@H]2CN1C(=O)c1ccccc1,-0.999,-1.38,-0.0571,0.838,0.55,0.0657,0.337,0.787,0.163,0.3
